# Measured values: PubChem BioAssay
# Several values for one entry are separate records, joined by “and”; a condition that tells them apart may be missing. Identical values can stand only once. For some assays here: Results with a measured potency or affinity are listed apart. Activity calls are given as the source filed them.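 How the source made its calls, unless noted: active means luciferase signal above three times the same-plate solvent-only control wells; inactive means the rest.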
# Experiments:
# [1] = molecular target: 6-phosphogluconate dehydrogenase, decarboxylating (Homo sapiens) (UniProt P52209); experiment: inhibition of human phosphogluconate dehydrogenase – biochemical, recombinant enzyme, NADPH absorbance, primary screen (AID 1159550;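 active means at least 20% inhibition of 6-phosphogluconate dehydrogenase activity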); details: recombinant 6PGD, NADPH absorbance 341 nm; at 10 µM; stronger effect = higher value
# [2] = EMT-state selective cytotoxicity in co-culture – imaging, PC-3E GFP, TEM4-18 mCherry, primary screen (AID 1345086;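 active means compounds killing one labelled cell type while sparing the other, by normalised counts and ratio limits, not self-fluorescent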;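 on all read-outs here: cells exposed to compound for 72 h before imaging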;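 on red/green cell ratio (normalised): normalised mesenchymal count divided by normalised epithelial count so high means epithelial killing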); details: PC-3E GFP / TEM4-18 mCherry co-culture, imaging cell counts, at 1 µM; for red/green cell ratio (normalised): actives lie on both sides
# [3] = test system: Aerobactin synthetase IucA (Klebsiella pneumoniae hvKP1); experiment: IucA enzyme inhibition, primary screen, biochemical, Spectrum library (AID 1346200; call rule not given here;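 further: 100% = wells without compound and 0% = wells lacking enzyme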); details: malachite green pyrophosphate, A620, at 8 µM, stronger effect = lower value
# [4] = molecular target: Mitogen-activated protein kinase 7 (Homo sapiens) (UniProt Q13164); experiment: Gal4-ERK5 driven luciferase induction – cell-based, HTS, primary screen (AID 1508626); details: HeLa Gal4-ERK5 transactivation, 18 h, at 5 µM, stronger effect = higher value;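 further: luciferase driven by Gal4-ERK5 fusion binding five Gal4 sites before minimal TATA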
# [5] = blockers of polyQ-driven CASP3 activation – cell-based (AID 1583); details: polyglutamine-induced caspase-3 activation, cell assay; stronger effect = higher value;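 tested at 10 µM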
# [6] = yeast 75Q aggregation reduction – 75Q-TubU reporter (AID 1593); details: Yeast 75Q polyglutamine aggregation reporter
# [7] = restoration of touch response, mutant HTT neurons – whole organism, C. elegans mechanosensory neurons, N-terminal huntingtin (AID 1599); details: C. elegans polyQ-huntingtin mechanosensory neurons, stronger effect = higher value
# [8] = blockers of cytochrome c efflux from mitochondria – biochemical, purified mitochondria (AID 1603); details: stronger effect = lower value;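 further: mouse liver mitochondria challenged with calcium chloride; signal normalized to the plate average as 100%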
# [9] = polyglutamine aggregate formation blockers (AID 1604); details: polyglutamine-induced protein aggregation inhibition assay; stronger effect = higher value; tested at 2.5 µM
# [10] = glutamate transport activators, MN-1 cells, MN-1 cell line (AID 1612); details: MN-1 motor neuron cells, stronger effect = higher value;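 further: tested at 1 µM final; 0% = mean of DMSO vehicle wells on each plate; positive means more glutamate uptake than control and negative means less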
# [11] = GFP-Q80 aggregate reduction, neuronal-like cells, cell-based, NGF-treated PC12, GFPQ80 (AID 1614); details: PC12 NGF-treated GFP-polyQ80 inclusion reduction;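 further: lower means fewer inclusions and 0 means no inclusions at all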
# [12] = 75Q-TubH aggregate inhibition, S. cerevisiae, yeast (AID 1616); details: S. cerevisiae 75Q-TubH polyglutamine aggregation suppression; stronger effect = higher value
# [13] = counts scaled to control wells, 1 = unselective
# [14] = measured here: epithelial PC-3E GFP cell survival
# [15] = measured here: mesenchymal TEM4-18 mCherry cell survival
# Chain of Mitogen-activated protein kinase 7 (Homo sapiens) (Q13164 whole entry, looked up, the tested form may be a part): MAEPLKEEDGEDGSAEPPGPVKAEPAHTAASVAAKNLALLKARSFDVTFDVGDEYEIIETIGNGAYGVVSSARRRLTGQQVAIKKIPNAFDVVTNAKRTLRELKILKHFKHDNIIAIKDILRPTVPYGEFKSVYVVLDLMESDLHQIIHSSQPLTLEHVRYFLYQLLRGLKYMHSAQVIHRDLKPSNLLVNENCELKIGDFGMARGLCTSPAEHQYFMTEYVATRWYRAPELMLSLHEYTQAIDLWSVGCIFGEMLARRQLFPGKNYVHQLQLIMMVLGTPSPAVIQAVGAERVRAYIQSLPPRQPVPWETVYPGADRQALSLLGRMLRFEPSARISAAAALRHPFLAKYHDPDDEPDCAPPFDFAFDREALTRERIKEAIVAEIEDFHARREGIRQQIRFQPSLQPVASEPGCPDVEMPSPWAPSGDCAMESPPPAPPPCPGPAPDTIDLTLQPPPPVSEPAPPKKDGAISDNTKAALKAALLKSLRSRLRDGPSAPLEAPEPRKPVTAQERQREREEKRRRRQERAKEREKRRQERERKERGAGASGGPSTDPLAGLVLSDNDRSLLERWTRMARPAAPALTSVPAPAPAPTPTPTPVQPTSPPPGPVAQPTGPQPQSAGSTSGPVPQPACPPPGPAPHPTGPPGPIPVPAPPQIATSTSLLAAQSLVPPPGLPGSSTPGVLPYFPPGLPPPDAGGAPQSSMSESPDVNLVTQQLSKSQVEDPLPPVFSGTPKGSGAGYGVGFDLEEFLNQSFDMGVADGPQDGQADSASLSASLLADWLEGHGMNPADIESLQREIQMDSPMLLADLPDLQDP
# Chain of 6-phosphogluconate dehydrogenase, decarboxylating (Homo sapiens) (P52209 whole entry, looked up): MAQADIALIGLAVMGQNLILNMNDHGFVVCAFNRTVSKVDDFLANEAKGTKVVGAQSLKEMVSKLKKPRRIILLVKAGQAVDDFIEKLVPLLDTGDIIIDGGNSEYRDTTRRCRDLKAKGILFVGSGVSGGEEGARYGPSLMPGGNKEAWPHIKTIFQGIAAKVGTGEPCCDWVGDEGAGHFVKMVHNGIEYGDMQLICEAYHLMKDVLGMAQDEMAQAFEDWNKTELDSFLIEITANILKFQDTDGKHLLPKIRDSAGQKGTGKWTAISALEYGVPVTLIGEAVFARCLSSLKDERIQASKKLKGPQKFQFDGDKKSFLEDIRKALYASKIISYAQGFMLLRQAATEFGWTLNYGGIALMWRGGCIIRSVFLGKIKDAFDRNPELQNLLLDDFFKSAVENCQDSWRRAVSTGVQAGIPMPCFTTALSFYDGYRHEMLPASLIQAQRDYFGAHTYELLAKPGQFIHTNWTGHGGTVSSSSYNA
compound,measurement,setting,value
CC(=O)CC1CCCCN1 (configuration not stated),inhibition,[1],16.3% (inactive)
same,red/green cell ratio (normalised),[2]; [13],1.09 (inactive)
same,normalised cell number,[2]; [14],0.99
same,normalised cell number,[2]; [15],1.09
same,activity remaining,[3],107% (inactive)
same,luciferase signal,[4],48 AU (inactive)
C=C(C)c1cc2cc(C(C)=O)c(O)cc2o1,inhibition,[1],13.2% (inactive)
same,red/green cell ratio (normalised),[2],0.8 (inactive)
same,normalised cell number,[2]; [14],1.14
same,normalised cell number,[2]; [15],0.92
same,activity remaining,[3],104% (inactive)
same,luciferase signal,[4],64 AU (inactive)
CC1(C)C2CC(=O)[C@]3(C)C(CC[C@@]4(C)[C@H](c5ccoc5)OC(=O)C5OC543)[C@@]2(C)[C@@H](O)C[C@H]1O (some centres not stated),inhibition,[1],-2.4% (inactive)
same,red/green cell ratio (normalised),[2],1.04 (inactive)
same,normalised cell number,[2]; [14],0.78
same,normalised cell number,[2]; [15],0.8
same,activity remaining,[3],107% (inactive)
same,luciferase signal,[4],80 AU (inactive)
CC(=O)C1CCC2C3CCC4C[C@H](O)CCC4(C)C3C[C@H](O)C12C (some centres not stated),inhibition,[1],-3.34% (inactive)
same,red/green cell ratio (normalised),[2],1.12 (inactive)
same,normalised cell number,[2]; [14],0.99
same,normalised cell number,[2]; [15],1.11
same,activity remaining,[3],112% (inactive)
same,luciferase signal,[4],32 AU (inactive)
C/C=C(/C)C(=O)O[C@H]1CC[C@@]2(C)[C@@H]3CC[C@H]4[C@]5(O)C[C@H](O)[C@@]6(O)[C@@H](CN7C[C@@H](C)CC[C@H]7[C@@]6(C)O)[C@]5(O)C[C@@]42O[C@]13O,inhibition,[5],-10.4%
same,score,[6],1.23
same,rescue above control,[7],6.62
same,cytochrome c release ratio,[8],0.66
same,inhibition of aggregation,[9],73.8%
same,glutamate uptake change,[10],7.49%
same,inclusion score,[11],2
same,aggregation suppression score,[12],1.05
same,inhibition,[1],-10.1% (inactive)
same,red/green cell ratio (normalised),[2],0.76 (inactive)
same,normalised cell number,[2]; [14],1.31
same,normalised cell number,[2]; [15],1
same,activity remaining,[3],98.9% (inactive)
same,luciferase signal,[4],96 AU (inactive) and 56 AU (inactive)
COc1cc([C@@H]2c3cc4c(c(O)c3C[C@H]3COC(=O)[C@@H]32)OCO4)cc(OC)c1OC,inhibition,[1],-17.8% (inactive)
same,red/green cell ratio (normalised),[2],0.83 (inactive)
same,normalised cell number,[2]; [14],0.2
same,normalised cell number,[2]; [15],0.16
same,activity remaining,[3],116% (inactive)
same,luciferase signal,[4],16 AU (inactive)
Cc1[nH]c2ccccc2c1CN(C)C,inhibition,[1],-5.39% (inactive)
same,red/green cell ratio (normalised),[2],0.92 (inactive)
same,normalised cell number,[2]; [14],0.99
same,normalised cell number,[2]; [15],0.91
same,activity remaining,[3],101% (inactive)
same,luciferase signal,[4],44 AU (inactive)
COc1cc2c(cc1O)CCNC2C (configuration not stated),inhibition,[1],-21.7% (inactive)
same,red/green cell ratio (normalised),[2],0.92 (inactive)
same,normalised cell number,[2]; [14],1
same,normalised cell number,[2]; [15],0.92
same,activity remaining,[3],107% (inactive)
same,luciferase signal,[4],120 AU (inactive)
CC(C)=CCCC1(C)C=Cc2c(O)c3c(c(CC=C(C)C)c2O1)OC12C(=CC4CC1C(C)(C)OC2(C/C=C(/C)C(=O)O)C4O)C3=O (configuration not stated),inhibition,[1],3.01% (inactive)
same,red/green cell ratio (normalised),[2],0.97 (inactive)
same,normalised cell number,[2]; [14],0.89
same,normalised cell number,[2]; [15],0.87
same,activity remaining,[3],106% (inactive)
same,luciferase signal,[4],88 AU (inactive)
COC(=O)[C@]1(C)CC[C@]2(C)CC[C@]3(C)C4=CC=C5C(=CC(=O)C(O)=C5C)[C@]4(C)CC[C@@]3(C)[C@@H]2C1,inhibition,[1],9.49% (inactive)
same,red/green cell ratio (normalised),[2],0.14 (inactive)
same,normalised cell number,[2]; [14],0.01
same,normalised cell number,[2]; [15],0
same,activity remaining,[3],87.2% (inactive)
same,luciferase signal,[4],152 AU (inactive)
CC1(C)C(=O)[C@@H]2O[C@@H]2[C@@]2(C)C1C[C@@H](O)[C@]1(C)C2CC[C@@]2(C)[C@H](c3ccoc3)OC(=O)C3OC321 (some centres not stated),inhibition,[1],4.53% (inactive)
same,red/green cell ratio (normalised),[2],1.01 (inactive)
same,normalised cell number,[2]; [14],1.01
same,normalised cell number,[2]; [15],1.01
same,activity remaining,[3],96.1% (inactive)
same,luciferase signal,[4],24 AU (inactive)
COc1cc2ccc(=O)oc2c2ccoc12,inhibition,[1],13.8% (inactive)
same,red/green cell ratio (normalised),[2],1.01 (inactive)
same,normalised cell number,[2]; [14],0.96
same,normalised cell number,[2]; [15],0.97
same,activity remaining,[3],119% (inactive)
same,luciferase signal,[4],64 AU (inactive)
O=C1c2ccccc2-c2cccc3cccc1c23,inhibition,[1],-2.36% (inactive)
same,red/green cell ratio (normalised),[2]; [13],0.82 (inactive)
same,normalised cell number,[2]; [14],1.23
same,normalised cell number,[2]; [15],1.01
same,activity remaining,[3],106% (inactive)
same,luciferase signal,[4],64 AU (inactive)
COC(=O)NC(=S)Nc1ccccc1NC(=S)NC(=O)OC,inhibition,[1],-13.9% (inactive)
same,red/green cell ratio (normalised),[2],0.85 (inactive)
same,normalised cell number,[2]; [14],1.16
same,normalised cell number,[2]; [15],0.98
same,activity remaining,[3],110% (inactive)
same,luciferase signal,[4],8 AU (inactive)
CN1CCCCC1c1ccc(-c2cccnc2)nc1 (configuration not stated),inhibition,[1],-0.658% (inactive)
same,red/green cell ratio (normalised),[2]; [13],1.09 (inactive)
same,normalised cell number,[2]; [14],0.96
same,normalised cell number,[2]; [15],1.04
same,activity remaining,[3],113% (inactive)
same,luciferase signal,[4],52 AU (inactive)
COc1ccc(/C=C/c2cc(O)cc(O)c2)cc1,inhibition,[1],16.8% (inactive)
same,red/green cell ratio (normalised),[2],1.08 (inactive)
same,normalised cell number,[2]; [14],0.95
same,normalised cell number,[2]; [15],1.03
same,activity remaining,[3],103% (inactive)
same,luciferase signal,[4],176 AU (inactive)
COc1cc(OC)c2c(c1)O[C@H](c1ccc(OC)c(OC)c1)[C@@H](O)C2,inhibition,[1],14.9% (inactive)
same,red/green cell ratio (normalised),[2],0.81 (inactive)
same,normalised cell number,[2]; [14],0.96
same,normalised cell number,[2]; [15],0.78
same,activity remaining,[3],111% (inactive)
same,luciferase signal,[4],32 AU (inactive)
C/C=C/c1ccc2c(c1)OCO2,inhibition,[1],-4.44% (inactive)
same,red/green cell ratio (normalised),[2],0.96 (inactive)
same,normalised cell number,[2]; [14],1.11
same,normalised cell number,[2]; [15],1.06
same,activity remaining,[3],80.6% (inactive)
same,luciferase signal,[4],296 AU (active)
CC(C)c1ccc2c(c1O)CC[C@H]1C3=C(CC[C@]21C)C(=O)OC3,inhibition,[1],-50.6% (inactive)
same,red/green cell ratio (normalised),[2],0.95 (inactive)
same,normalised cell number,[2]; [14],1.07
same,normalised cell number,[2]; [15],1.02
same,activity remaining,[3],90.4% (inactive)
same,luciferase signal,[4],64 AU (inactive)
